A selection: hits, their analogues and other compounds. The true share with any hit is near 4.7%.
eIF4H FP inh – human eIF4H binding inhibitors, primary screen, translation initiation inhibitor project, biochemical, uHTS, fluorescence polarization. Eukaryotic translation initiation factor 4H (Homo sapiens), Q15056. eIF4H fluorescence polarization binding assay. inhibition, % at 35 µM. hit rate 0.94% among 290,000. AID 2012, 2009;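 also: calls also rest on retests at 20 µM and on dose response follow-up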
ALR H2O2 inh – inhibitors of human ALR sulfhydryl oxidase, primary screen, biochemical, H2O2 detection, HRP-luminol luminescence, single point | FAD-linked sulfhydryl oxidase ALR (Homo sapiens), P55789 | purified ALR, DTT oxidation | inhibition, % (concentration not given with the values) | hit rate 3.8% among 290,000 | AID 485317, 2010;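 active = mean replicate inhibition above about 79%, with every replicate also reaching it, limit read from the data; inconclusive = only one of the two criteria met; inactive = mean below limit and not every replicate reaching it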
Target sequence (P55789 whole entry, looked up): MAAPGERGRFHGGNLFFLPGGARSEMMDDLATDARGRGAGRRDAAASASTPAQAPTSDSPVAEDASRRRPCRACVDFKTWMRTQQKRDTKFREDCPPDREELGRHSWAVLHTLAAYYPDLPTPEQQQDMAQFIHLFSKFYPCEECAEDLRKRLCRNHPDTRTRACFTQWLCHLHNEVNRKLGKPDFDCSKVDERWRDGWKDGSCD
PABP polyA inh – PABP poly(A) RNA binding inhibitors, primary screen, biochemical, fluorescence polarization, uHTS; Polyadenylate-binding protein 1 (Homo sapiens), P11940; inhibition, % at 35 µM; hit rate 1% among 290,000;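 also: calls also rest on retests at 20 µM and on dose response follow-up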
SUMO HTRF inh – inhibitors of in vitro SUMOylation cascade, primary screen, biochemical, HTRF, uHTS; HTRF SUMOylation assay, SAE1/SAE2 + UBC9; AID 2006, 2009; hit rate 0.36% among 290,000; inhibition, % at 35 µM; in the data active = inhibition above about 50%, passing the limit was not always enough; inconclusive = no clear call, values can overlap the other calls
Target sequence (P63279 whole entry, looked up): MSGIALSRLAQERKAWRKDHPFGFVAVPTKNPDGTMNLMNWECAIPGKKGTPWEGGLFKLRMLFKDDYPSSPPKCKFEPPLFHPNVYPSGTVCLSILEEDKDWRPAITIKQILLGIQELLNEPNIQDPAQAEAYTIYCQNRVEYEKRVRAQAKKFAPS
MLLE-PAM2 inh – inhibitors of PABP1 MLLE–PAM2 peptide binding, primary screen, biochemical, fluorescence polarization, FITC-PAM2, GST-MLLE; Polyadenylate-binding protein 1 (Homo sapiens), P11940; inhibition, % at 20 µM; hit rate 0.36% among 360,000; AID 588489, 2011; in the data active = inhibition above about 35%, passing the limit was not always enough;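 also: plate controls were DMSO wells with GST-MLLE for no effect and wells lacking GST-MLLE protein for full effect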
Efflux pump inh – inhibitors of Candida efflux pumps in yeast, primary screen, S. cerevisiae, Nile Red, multiplex | inhibition, % at 10 µM | hit rate 0.44% among 330,000 | S. cerevisiae Candida pump triplex | AID 485275, 2010;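 active = plate passing quality check with inhibition over a set limit, or well fluorescence over plate mean plus 4 SD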;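 also: Nile Red retained in pooled yeast measured as flow cytometry median fluorescence; 0% = buffer negative control and 100% = Enniatin B positive control; higher means more Nile Red kept so more efflux inhibition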
* marks the source's active call; other numbers are inactive results. Unless noted, no rule for the calls is given here.

How did CCCC(=O)Nc1sc(C)c(C)c1C#N do in these assays?
eIF4H FP inh: -12; ALR H2O2 inh: 11; PABP polyA inh: -1; SUMO HTRF inh: 22; MLLE-PAM2 inh: 31; Efflux pump inh: 0

What do the screens show for `CC(/C=N/n1c(-c2ccncc2)n[nH]c1=S)=C\c1ccco1`?
eIF4H FP inh: 84*; ALR H2O2 inh: 2; PABP polyA inh: 46*; SUMO HTRF inh: 22; MLLE-PAM2 inh: -3; Efflux pump inh: 0

How did COc1ccccc1-c1nc2s/c(=C\c3cccs3)c(=O)n2n1 do in these assays?
eIF4H FP inh: 5; ALR H2O2 inh: 9; PABP polyA inh: -11; SUMO HTRF inh: 0; MLLE-PAM2 inh: -1; Efflux pump inh: 0

What do the screens show for `CCN(CC)C(=O)C1=C(C)N(Cc2ccccc2)C(=O)C(CC(=O)NC2CCCCC2)C1` (configuration not stated)?
MLLE-PAM2 inh: 7

How did O=C(CSCc1ccc(Cl)cc1Cl)Nc1ccccc1C(=O)Nc1ccc(C(=O)O)cc1 do in these assays?
eIF4H FP inh: -10; ALR H2O2 inh: 97*; PABP polyA inh: -14; SUMO HTRF inh: -4; MLLE-PAM2 inh: 8; Efflux pump inh: 0

How did O=C(NC(=S)N1CCN(Cc2ccc3c(c2)OCO3)CC1)c1cccc(Br)c1 do in these assays?
eIF4H FP inh: active; ALR H2O2 inh: -11; PABP polyA inh: 58*; SUMO HTRF inh: 7; MLLE-PAM2 inh: 8; Efflux pump inh: 0

How did Cc1ccc(NC(=O)CSc2nc3ccccc3nc2N2CCCC2)cc1 do in these assays?
eIF4H FP inh: -4; ALR H2O2 inh: -16; PABP polyA inh: -2; SUMO HTRF inh: -12; MLLE-PAM2 inh: 9; Efflux pump inh: 0

What do the screens show for `Nc1nc2ncc(C(=O)c3cc(Cl)cc(Cl)c3O)cc2s1`?
eIF4H FP inh: 89*; PABP polyA inh: 69; SUMO HTRF inh: 21; MLLE-PAM2 inh: -10; Efflux pump inh: 0

Results for CCC(=O)NC(c1cc(Cl)c2ccccc2c1O)C(C)C (configuration not stated) ?
ALR H2O2 inh: 95*; MLLE-PAM2 inh: 5; Efflux pump inh: 0

What do the screens show for `Cn1cnnc1SCC(=O)c1cc2ccccc2o1`?
eIF4H FP inh: 7; ALR H2O2 inh: 88*; PABP polyA inh: -9; SUMO HTRF inh: -6; MLLE-PAM2 inh: -39; Efflux pump inh: 0

How did COc1ccc(NC(=O)/C(C#N)=C/c2ccc(-c3ccccc3C(=O)O)o2)cc1 do in these assays?
eIF4H FP inh: 6; PABP polyA inh: 15; SUMO HTRF inh: -2; MLLE-PAM2 inh: 4; Efflux pump inh: 0

Results for CSc1nc2ccc(S(=O)(=O)Nc3c(C)n(C)n(-c4ccccc4)c3=O)cc2s1 ?
eIF4H FP inh: -6; ALR H2O2 inh: 99*; PABP polyA inh: 5; SUMO HTRF inh: 12; MLLE-PAM2 inh: 6; Efflux pump inh: 0

Results for CC1(C(=O)NS(=O)(=O)c2ccc(F)cc2F)CCN1C(=O)c1cccc(F)c1 (configuration not stated) ?
MLLE-PAM2 inh: -2

How did CCC(=O)Nc1cccc(-c2cn3ccccc3n2)c1 do in these assays?
eIF4H FP inh: 7; PABP polyA inh: -3; SUMO HTRF inh: 16; MLLE-PAM2 inh: -2; Efflux pump inh: 0

How did CCC(C)N(C(=O)COC(=O)c1ccc(=O)n(Cc2ccccc2)n1)C1CCS(=O)(=O)C1 (configuration not stated) do in these assays?
ALR H2O2 inh: 2; MLLE-PAM2 inh: 6; Efflux pump inh: 0

Results for N#Cc1ccccc1S(=O)(=O)N1CCN(CC(O)c2ccccc2)CC1 (configuration not stated) ?
eIF4H FP inh: 7.2*; ALR H2O2 inh: -5; PABP polyA inh: 56; SUMO HTRF inh: 5; MLLE-PAM2 inh: 9; Efflux pump inh: 0

What do the screens show for `O=C(NNc1ccc(F)cc1F)c1c(F)cccc1Cl`?
eIF4H FP inh: -6; ALR H2O2 inh: 46; PABP polyA inh: 0; SUMO HTRF inh: 6; MLLE-PAM2 inh: -2; Efflux pump inh: 0

How did COCCN(C(=O)c1ccc(N2C(=O)c3ccccc3C2=O)cc1)c1c(N)n(CC(C)C)c(=O)[nH]c1=O do in these assays?
MLLE-PAM2 inh: -5

Results for COc1ccc(CN2C(=O)c3ccccc3C2=O)cc1C(=O)O ?
eIF4H FP inh: -9; PABP polyA inh: -5; SUMO HTRF inh: 17; MLLE-PAM2 inh: 0; Efflux pump inh: 1

Results for COc1ccccc1OCC(=O)NNc1c2ccccc2nc2ccccc12 ?
eIF4H FP inh: -7; ALR H2O2 inh: 99*; PABP polyA inh: -5; SUMO HTRF inh: 7; MLLE-PAM2 inh: 12; Efflux pump inh: 0

What do the screens show for `O=C1C(NS(=O)(=O)c2cccs2)=C(N2CCN(c3cccc(Cl)c3)CC2)C(=O)c2ccccc21`?
eIF4H FP inh: 2.3*; ALR H2O2 inh: -25; PABP polyA inh: 51*; SUMO HTRF inh: 37; MLLE-PAM2 inh: 4; Efflux pump inh: 0

What do the screens show for `CCc1ccc(-c2nc(CS(=O)CC(=O)NCCCN3CCC(C)CC3)c(C)o2)cc1` (configuration not stated)?
eIF4H FP inh: 7; ALR H2O2 inh: 98*; PABP polyA inh: -1; SUMO HTRF inh: -2; MLLE-PAM2 inh: 3; Efflux pump inh: 0

What do the screens show for `CCN(CCCNC(=O)c1[nH]c(C)c(C(C)=O)c1C)c1ccccc1`?
eIF4H FP inh: -5; ALR H2O2 inh: 89*; PABP polyA inh: -1; SUMO HTRF inh: 7; MLLE-PAM2 inh: 4; Efflux pump inh: 0

How did CCOc1ccc(NC(=O)CN(C)C(=O)CSC(C)C(=O)Nc2cc(C)on2)cc1OCC (configuration not stated) do in these assays?
eIF4H FP inh: 35; ALR H2O2 inh: 0; PABP polyA inh: 55*; SUMO HTRF inh: 7; MLLE-PAM2 inh: -5; Efflux pump inh: 0

How did COc1ccc(/C=N/NC(=O)CCOc2ccccc2C)cc1OC do in these assays?
eIF4H FP inh: 6; ALR H2O2 inh: 43; PABP polyA inh: 1; SUMO HTRF inh: 3; MLLE-PAM2 inh: -4; Efflux pump inh: 0

What do the screens show for `COc1ccc(-c2nc(CS(=O)(=O)CC(=O)NCc3cccc(OC)c3OC)c(C)o2)cc1`?
eIF4H FP inh: -5; ALR H2O2 inh: 0; PABP polyA inh: -13; SUMO HTRF inh: 2; MLLE-PAM2 inh: 3; Efflux pump inh: 0

What do the screens show for `COc1cccc(C(=O)C2CN(c3ccccc3)CC2c2ccc(Cl)cc2)c1` (configuration not stated)?
eIF4H FP inh: 7; ALR H2O2 inh: 97*; PABP polyA inh: 16; SUMO HTRF inh: -32; MLLE-PAM2 inh: -10; Efflux pump inh: 0

How did COc1ccc(NC(=O)CC2Sc3ncnn3C2=O)cc1 (configuration not stated) do in these assays?
eIF4H FP inh: -16; ALR H2O2 inh: 22; PABP polyA inh: -20; SUMO HTRF inh: 15; MLLE-PAM2 inh: 43*; Efflux pump inh: 0

Results for O=C(CSc1nc2ccccc2o1)N/N=C/c1ccccc1 ?
eIF4H FP inh: -3; ALR H2O2 inh: -3; PABP polyA inh: -4; SUMO HTRF inh: -2; MLLE-PAM2 inh: 18; Efflux pump inh: 0
